Sampled rows, rich in hits. Any-hit rate of the full collection: about 3.4%.
ssDAF-12 act = S. stercoralis DAF-12 nuclear receptor activators, primary screen, cell-based, luminescence, HEK293, GRIP1 co-expression, lit1-tk-luc; activation, % at 6.8 µM; Nuclear hormone receptor DAF-12 (Strongyloides stercoralis); 1% of 370,000 active; AID 652126, 2013; HEK293 ssDAF-12/GRIP1 lit1-tk-luc reporter; % of 3 µM dafachronic acid response;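 active = activation above the mean over all tested compounds plus 3 SD, cut at about 0.9% in these data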;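 note: 0% = DMSO-only wells and 100% = 3 µM delta7-dafachronic acid wells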
NF-kB expr up = activators of NF-kB expression in neurons, primary screen, cell-based, HTS | human neuronal cells, NF-kB reporter expression; hits give high values | fold change at 12.5 µM | 1.6% of 190,000 active | AID 1239, 2008; in the data active = fold change above about 3.3
hcDAF12 agonist = H. contortus DAF-12 nuclear receptor activators, primary screen, cell-based, luminescence, HEK293, lit1-tk-luc reporter | HEK293 hcDAF-12 lit1-tk-luc reporter; 0% DMSO, 100% Δ7-dafachronic acid | activation, % at 6.8 µM | 1.4% of 370,000 active;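 active = activation above the mean of all tested compounds plus 3 SD, cut at about 5.5% in these data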;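 note: 100% = response to 3 µM Δ7-dafachronic acid high control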
hgDAF12 agonist = H. glycines DAF-12 receptor agonists, primary screen, cell-based, luminescence, HEK293, GAL4 fusion, UAS-luciferase; Nuclear hormone receptor DAF-12 (Heterodera glycines), GAL4 fusion; HEK293 GAL4-hgDAF12 UAS-luciferase reporter, agonist luminescence; normalized to butyrate control; activation, % at 6.8 µM; 1.8% of 370,000 active;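 active = activation above a cutoff set at the mean of all screened compounds plus 3 SD, cut at about 10% in these data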;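 note: 0% = DMSO wells and 100% = sodium butyrate wells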
APP 5'UTR act = activators of APP 5'UTR luciferase reporter, primary screen, SH-SY5Y cells. SH-SY5Y APP 5'UTR luciferase reporter, luminescence; zero percent = DMSO vehicle wells. 1% of 190,000 active. activation, % at 2 µM. AID 1276, 2008;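 active = activation above a set limit, based on mean plus 3 SD of controls, cut at about 140% in these data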
LXRb hcDAF ctr = LXR agonists, Gal4 luciferase reporter, confirmation, counter-screen for hcDAF-12 agonist project, cell-based, luminescence, HEK293, H. contortus campaign | activation, % at 6.8 µM | 3,400 tested, under 10 active | shares compounds with hcDAF12 agonist | HEK293 Gal4-LXR tk-luc reporter, 24 h; normalized: DMSO 0%, positive control 100%;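 active = mean percent activation of the reporter above a cutoff set as the average over tested compounds plus their standard deviation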
Target sequence (P55055 whole entry, looked up, the tested form may be a part): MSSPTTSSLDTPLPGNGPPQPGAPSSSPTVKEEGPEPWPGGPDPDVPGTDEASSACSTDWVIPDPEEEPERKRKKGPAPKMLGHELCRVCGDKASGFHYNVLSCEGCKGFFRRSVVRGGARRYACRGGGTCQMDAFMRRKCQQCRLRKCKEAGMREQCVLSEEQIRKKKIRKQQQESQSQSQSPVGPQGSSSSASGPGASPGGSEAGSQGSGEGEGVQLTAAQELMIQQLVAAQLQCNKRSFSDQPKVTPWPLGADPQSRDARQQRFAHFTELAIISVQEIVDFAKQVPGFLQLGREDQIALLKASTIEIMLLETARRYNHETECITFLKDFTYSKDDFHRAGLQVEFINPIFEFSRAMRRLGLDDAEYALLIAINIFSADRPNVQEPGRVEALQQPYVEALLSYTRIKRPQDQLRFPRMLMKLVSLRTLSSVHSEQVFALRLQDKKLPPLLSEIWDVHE
hcDAF12 conf = H. contortus DAF-12 receptor agonists, confirmation, cell-based, luminescence, HEK293, lit1-tk-luc, triplicate. shares compounds with hcDAF12 agonist. HEK293 hcDAF-12 lit1-tk-luc reporter; % of Δ7-dafachronic acid response. activation, % at 6.8 µM. 61% of 3,400 active. AID 743032, 2013;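 active = mean activation across triplicate tests above the threshold derived from the earlier primary screen, cut at about 5.5% in these data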;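 note: 0% = DMSO only wells and 100% = 3 µM Δ7-dafachronic acid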
* = called active by the depositor.

What do the screens show for `CC(=O)Nc1ccc(S(=O)(=O)Nc2nc3ccccc3nc2N2CCc3ccccc3C2)cc1`?
ssDAF-12 act: 2.2*; NF-kB expr up: 1.16; hcDAF12 agonist: 10.8*; hgDAF12 agonist: 8.1; APP 5'UTR act: 18.4; LXRb hcDAF ctr: 0.3; hcDAF12 conf: 6.7*

How did CC(C)(C)c1ccc(S(=O)(=O)N2CCC(C(=O)N3CCN(C4CCCCC4)CC3)CC2)cc1 do in these assays?
ssDAF-12 act: -1.0; hcDAF12 agonist: -1.2; hgDAF12 agonist: 2.3

Results for COC(=O)[C@]12C[C@H](CC(=O)N3CCC(c4ccccc4)CC3)C(=O)N(Cc3ccc(Cl)cc3Cl)C1=C[C@H](C1CCCC1)O[C@@H]2C ?
ssDAF-12 act: -0.6; hcDAF12 agonist: -0.7; hgDAF12 agonist: -1.5

How did COC(=O)C/C=C/[C@H](C)[C@@H](NC(=O)C(F)(F)F)c1ccccc1Br do in these assays?
ssDAF-12 act: -0.9; hcDAF12 agonist: -1.8; hgDAF12 agonist: 0.0

How did COc1ccc(/C=C2\CC3(OC(=O)C4CCCCC4)CCCN2C3)cc1 (configuration not stated) do in these assays?
ssDAF-12 act: -1.2; hcDAF12 agonist: 0.5; hgDAF12 agonist: 0.2

How did O=C(O)c1ccc2c(=O)n3c(nc2c1)/C(=C/c1ccc(C(F)(F)F)cc1)CC3 do in these assays?
ssDAF-12 act: -1.3; hcDAF12 agonist: 7.0*; hgDAF12 agonist: 0.6; LXRb hcDAF ctr: -0.4; hcDAF12 conf: 1.2

Results for Cc1ccc(NC(=O)Nc2ccc3c(c2)OCO3)cc1F ?
ssDAF-12 act: 0.5; hcDAF12 agonist: 8.0*; hgDAF12 agonist: 10.7*; LXRb hcDAF ctr: 1.4; hcDAF12 conf: 4.0

What do the screens show for `CCC[C@H]1[C@@H](OC(=O)NCc2cccs2)CC[C@@]23CCCN2C(=O)CCC[C@@H]13`?
ssDAF-12 act: -1.2; hcDAF12 agonist: -0.8; hgDAF12 agonist: 1.1

How did COc1ccc(S[C@]2(C(=O)N3CCN(c4ncccn4)CC3)CC(=O)N(c3ccc4ccccc4c3)[C@@H]2c2ccc(OC)cc2)cc1 do in these assays?
ssDAF-12 act: -1.1; hcDAF12 agonist: -2.6; hgDAF12 agonist: -2.3

How did O=C(Nc1ccc(F)c([N+](=O)[O-])c1)C(=O)c1c(O)[nH]c2ccccc12 do in these assays?
ssDAF-12 act: 0.4; NF-kB expr up: 1.46; hcDAF12 agonist: 6.9*; hgDAF12 agonist: 1.5; APP 5'UTR act: -20.7; LXRb hcDAF ctr: 0.1; hcDAF12 conf: 3.7

How did COc1ccc(Cc2nc(-c3cccs3)no2)cc1OC do in these assays?
ssDAF-12 act: -1.0; NF-kB expr up: 1.2; hcDAF12 agonist: -2.4; hgDAF12 agonist: 8.6; APP 5'UTR act: 17.7

Results for CC(C)N1CCc2c(sc(NC(=O)C(F)(F)F)c2-c2nc3ccccc3s2)C1 ?
ssDAF-12 act: -0.1; hcDAF12 agonist: -0.6; hgDAF12 agonist: 9.0

What do the screens show for `CCN(C[C@H]1N[C@@](CC)(C(=O)OC)[C@H]2C(=O)N(C)C(=O)[C@@H]12)C(=O)c1ccc(F)cc1`?
ssDAF-12 act: -1.0; hcDAF12 agonist: 12.5*; hgDAF12 agonist: -3.9; LXRb hcDAF ctr: -0.1; hcDAF12 conf: 2.9

How did Nc1cc2nn(-c3ccccc3)nc2cc1Cl do in these assays?
ssDAF-12 act: 3.4*; NF-kB expr up: 4.4*; hcDAF12 agonist: 14.5*; hgDAF12 agonist: 22.3*; APP 5'UTR act: 198.6*; LXRb hcDAF ctr: 1.5; hcDAF12 conf: 16.9*

What do the screens show for `Cc1ccc(-c2cc3nc(-c4ccco4)cc(N4CCN(Cc5ccoc5)CC4)n3n2)cc1`?
ssDAF-12 act: -1.2; hcDAF12 agonist: 0.4; hgDAF12 agonist: 1.2

Results for C(=Cc1c[nH]c2ccccc12)c1ccc2ccccc2n1 ?
ssDAF-12 act: 5.2*; hcDAF12 agonist: 20.4*; hgDAF12 agonist: 17.7*; LXRb hcDAF ctr: 1.6; hcDAF12 conf: 12.3*

What do the screens show for `CN(C)c1ccc(N=Cc2nc(-c3ccccc3)oc2OC(=O)c2cccc(Br)c2)cc1`?
ssDAF-12 act: 2.1*; NF-kB expr up: 2.6; hcDAF12 agonist: 6.7*; hgDAF12 agonist: 7.0; APP 5'UTR act: 101.2; LXRb hcDAF ctr: 0.0; hcDAF12 conf: 0.5

What do the screens show for `Nc1[nH]c2cc(Cl)ccc2c1C(=O)NCCc1ccc(Cl)cc1`?
ssDAF-12 act: 0.2; hcDAF12 agonist: 6.6*; hgDAF12 agonist: 1.3; LXRb hcDAF ctr: 0.1; hcDAF12 conf: 7.2*

Results for COC(=O)[C@]12C[C@H](CC(=O)N3CCCC3)C(=O)N(Cc3ccco3)C1=C[C@H](C(C)C)O[C@@H]2C1CC1 ?
ssDAF-12 act: -1.5; hcDAF12 agonist: 2.3; hgDAF12 agonist: -2.9

What do the screens show for `CN=C1S/C(=C\c2ccc(SC)cc2)C(=O)N1C`?
ssDAF-12 act: -1.4; hcDAF12 agonist: -1.2; hgDAF12 agonist: 1.3

How did COc1ccc(C=NNC(=O)c2ccncc2)cc1 do in these assays?
ssDAF-12 act: -1.0; hcDAF12 agonist: 0.1; hgDAF12 agonist: 3.0

What do the screens show for `Cc1cc(C)c2c(N)c(C(=O)Nc3nccs3)sc2n1`?
ssDAF-12 act: 2.3*; NF-kB expr up: 3.02; hcDAF12 agonist: 18.0*; hgDAF12 agonist: 15.9*; APP 5'UTR act: 124.0; LXRb hcDAF ctr: 2.2; hcDAF12 conf: 24.5*

How did CCCc1nc2c3ccccc3ccn2c1Cc1cccc(Cl)c1 do in these assays?
ssDAF-12 act: 0.8; hcDAF12 agonist: 6.7*; hgDAF12 agonist: 12.3*; LXRb hcDAF ctr: 0.5; hcDAF12 conf: 7.1*

Results for O=C(COC(=O)CC1CCCC1)Nc1cc2c(cc1Cl)C(=O)c1ccccc1C2=O ?
ssDAF-12 act: 0.3; NF-kB expr up: 2.48; hcDAF12 agonist: 9.1*; hgDAF12 agonist: 7.1; APP 5'UTR act: 74.5; LXRb hcDAF ctr: 0.7; hcDAF12 conf: 6.1*

What do the screens show for `COC(=O)[C@]12C[C@H](CC(=O)NCCC(C)C)C(=O)N(CCc3ccc(OC)c(OC)c3)C1=C[C@H](C1CCCC1)O[C@@H]2C`?
ssDAF-12 act: -1.6; hcDAF12 agonist: -1.1; hgDAF12 agonist: -0.6

How did O=C(Cc1ccc(Br)cc1)NC1CCCCC1 do in these assays?
ssDAF-12 act: -2.0; NF-kB expr up: 1.53; hcDAF12 agonist: 1.2; hgDAF12 agonist: 0.2; APP 5'UTR act: 8.5

Bioassay records (PubChem BioAssay)
